Experimental data published in the supplement of paper PMC6555819.

Tests used:
Assay in all cases: PBM binding z-score (relative to random genomic background probes); higher = stronger binding; sequences stand for … in GC…GCGATTGACAGCGTAGAATGAAGG
[1] = system: RARb homodimer (NR concentration 270 nM)
Procedure, shortened: (§1)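 Ligand-free nuclear receptor dimers were bound for 1 h to custom Agilent 4×180K protein-binding microarrays. Detection used antibodies against each partner (one per run). Binding z-scores rest on regression-normalized fluorescence, with random background probes as the reference.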

[2] = system: RARg:RXRa (NR concentration 270 nM, RXRa partner concentration 90 nM)
Procedure, shortened: as §1

[3] = system: RARg homodimer (NR concentration 270 nM)
Procedure, shortened: as §1

[4] = system: RXRa DBDmut IVT, anti-RXR (DBD mutation: RXRa K156A/R161A, NR concentration 90 nM)
Procedure, shortened: as §1

[5] = system: RXRa homodimer (NR concentration 180 nM)
Procedure, shortened: as §1

[6] = system: THRa:RXRa (NR concentration 90 nM, RXRa partner concentration 90 nM)
Procedure, shortened: as §1

[7] = system: THRa homodimer (NR concentration 90 nM)
Procedure, shortened: as §1

[8] = system: VDR homodimer (NR concentration 270 nM)
Procedure, shortened: as §1

| Sequence | PBM binding z-score [1] | PBM binding z-score [2] | PBM binding z-score [3] | PBM binding z-score [4] | PBM binding z-score [5] | PBM binding z-score [6] | PBM binding z-score [7] | PBM binding z-score [8] |
| --- | --- | --- | --- | --- | --- | --- | --- | --- |
| GAGACAGGGTCAGCTAGAGGCCAGAGTATGGAAA | 3.05 | 6.57 | 4.77 | 1.03 | 4.3 | 3.06 | 0.161 | 0.581 |
| TCATATAGGTAAAAGTGAAAGTCGAACGATATGA | -0.485 | 0.288 | 0.384 | 0.791 | 0.523 | -0.171 | -0.456 | -0.103 |
| GCAGACAGGTGAAACGCAGGTATCTCAGGGTGGC | 0.0151 | 0.137 | 0.315 | -0.484 | 0.588 | 0.272 | -0.471 | -0.528 |
| AGAACGAGGTTACCAAAGATCAGGGAAACGCTTG | 0.645 | 1.94 | 1.91 | 0.737 | 2.66 | 2.31 | 0.23 | 0.242 |
| CGAACTAGGTCATCCGGGACAGTGAATACATTGA | 2.87 | 3.87 | 4.59 | 2.41 | 2.75 | 3.58 | 1.84 | 1.96 |
| AGAATGAGGTTATACGTAGATCAAGGAAGAAAGT | 0.606 | 1.96 | 1.11 | 1.82 | 2.3 | 2.04 | 0.406 | 0.854 |
| GCTTACGGGTCAAAGGTTATCGCATGAATAGAAT | 3.45 | 7.02 | 5.01 | 2.6 | 9.64 | 3.98 | 0.155 | 1.59 |
